Source: PubChem BioAssay AID1159580 (chemical genetic matrix, 2015)
“And” between values parts separate entries of the source, which are not always exact repeats. Equal values may be shown once. Among all 5,500 compounds or so, about 2,000 (36%) were called active. Another 18% or so got no clear call; they are omitted. No stated cut-off is given here; in the data, active means normalized growth mostly below about 0.91 (no sharp cut-off); inconclusive means no clear call, values can overlap the other calls; inactive means mostly above about 0.92. The list shows a part of the results.

Assay: chemical genetic growth profiling, strain panel (AID 1159580);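 further: tested at 20 µM; growth read once vehicle control cultures reached saturation at 30 °C; 1 = growth at the plate median or of vehicle wells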
Details: growth OD

Measured: normalized growth

O=c1[nH]oc2c1CCNC2
inactive: S. cerevisiae deletion strains, locus YKL009W, strain mrt4, stronger effect = lower value 0.992 | S. cerevisiae deletion strains, locus YKL068W, stronger effect = lower value 0.982 | S. cerevisiae deletion strains, locus YKL085W, strain MDH1 (second series), stronger effect = lower value 1.03 | S. cerevisiae deletion strains, locus YKL085W, strain MDH1, stronger effect = lower value 1.03 | S. cerevisiae deletion strains, locus YKL160W, strain elf1, stronger effect = lower value 0.99 | S. cerevisiae deletion strains, locus YKL190W, strain CNB1, stronger effect = lower value 1.01 | S. cerevisiae deletion strains, locus YKR001C, strain vps1, stronger effect = lower value 0.977 | S. cerevisiae deletion strains, locus YKR026C, strain gcn3, stronger effect = lower value 1 | S. cerevisiae deletion strains, locus YKR091W, strain srl3, stronger effect = lower value 1 | S. cerevisiae deletion strains, locus YLL001W, strain dnm1, stronger effect = lower value 0.973 | S. cerevisiae deletion strains, locus YLL026W, stronger effect = lower value 0.989 | S. cerevisiae deletion strains, locus YLL041C, strain sdh2, stronger effect = lower value 1.01 | S. cerevisiae deletion strains, locus YLR027C, strain aat2, stronger effect = lower value 0.99 | S. cerevisiae deletion strains, locus YLR039C, strain RIC1, stronger effect = lower value 1.01 | S. cerevisiae deletion strains, locus YLR058C, strain SHM2, stronger effect = lower value 0.999 | S. cerevisiae deletion strains, locus YLR102C, strain apc9, stronger effect = lower value 0.982 | S. cerevisiae deletion strains, locus YLR113W, strain HOG1, stronger effect = lower value 0.974 | S. cerevisiae deletion strains, locus YLR221C, strain rsa3, stronger effect = lower value 0.999 | S. cerevisiae deletion strains, locus YLR258W, strain gsy2, stronger effect = lower value 1 | S. cerevisiae deletion strains, locus YLR262C, strain YPT6 (second series), stronger effect = lower value 1 | S. cerevisiae deletion strains, locus YLR262C, strain YPT6, stronger effect = lower value 0.993 | S. cerevisiae deletion strains, locus YLR268W, strain sec22, stronger effect = lower value 1.01 | S. cerevisiae deletion strains, locus YLR320W, strain mms22, stronger effect = lower value 1.01 | S. cerevisiae deletion strains, locus YLR330W, strain CHS5, stronger effect = lower value 0.986 | S. cerevisiae deletion strains, locus YLR342W, strain FKS1 (second series), stronger effect = lower value 0.989 | S. cerevisiae deletion strains, locus YLR342W, strain FKS1, stronger effect = lower value 0.975 | S. cerevisiae deletion strains, locus YLR357W, strain rsc2, stronger effect = lower value 0.957 | S. cerevisiae deletion strains, locus YLR370C, strain arc18, stronger effect = lower value 1 | S. cerevisiae deletion strains, locus YLR371W, strain rom2, stronger effect = lower value 0.975 | S. cerevisiae deletion strains, locus YLR384C, strain iki3, stronger effect = lower value 0.999 | S. cerevisiae deletion strains, locus YLR418C, strain cdc73, stronger effect = lower value 1.05 | S. cerevisiae deletion strains, locus YML016C, strain PPZ1, stronger effect = lower value 1.01 | S. cerevisiae deletion strains, locus YML032C, strain rad52, stronger effect = lower value 0.954 | S. cerevisiae deletion strains, locus YML120C, strain ndi1, stronger effect = lower value 0.993 | S. cerevisiae deletion strains, locus YML124C, strain tub3, stronger effect = lower value 0.987 | S. cerevisiae deletion strains, locus YMR058W, strain fet3, stronger effect = lower value 1.01 | S. cerevisiae deletion strains, locus YMR078C, strain ctf18, stronger effect = lower value 0.97 | S. cerevisiae deletion strains, locus YMR125W, strain sto1, stronger effect = lower value 0.989 | S. cerevisiae deletion strains, locus YMR129W, stronger effect = lower value 0.996 | S. cerevisiae deletion strains, locus YMR205C, strain PFK2, stronger effect = lower value 0.992 | S. cerevisiae deletion strains, locus YMR223W, strain ubp8, stronger effect = lower value 0.967 | S. cerevisiae deletion strains, locus YMR231W, strain pep5, stronger effect = lower value 0.995 | S. cerevisiae deletion strains, locus YMR263W, strain SAP30, stronger effect = lower value 1.02 | S. cerevisiae deletion strains, locus YMR307W, strain GAS1, stronger effect = lower value 1.06 and 0.998 | S. cerevisiae deletion strains, locus YNL067W, strain RPL9B, stronger effect = lower value 1.03 | S. cerevisiae deletion strains, locus YNL071W, strain lat1, stronger effect = lower value 1.01 | S. cerevisiae deletion strains, locus YNL128W, strain TEP1, stronger effect = lower value 1.03 | S. cerevisiae deletion strains, locus YNL153C, strain GIM3, stronger effect = lower value 1.03 | S. cerevisiae deletion strains, locus YNL175C, strain NOP13, stronger effect = lower value 1.02 | S. cerevisiae deletion strains, locus YNL183C, strain NPR1, stronger effect = lower value 0.924 | S. cerevisiae deletion strains, locus YNL197C, strain WHI3, stronger effect = lower value 1.05 | S. cerevisiae deletion strains, locus YNL209W, strain ssb2, stronger effect = lower value 0.999 | S. cerevisiae deletion strains, locus YNL224C, strain SQS1, stronger effect = lower value 1.02 | S. cerevisiae deletion strains, locus YNL233W, strain BNI4, stronger effect = lower value 1.04 | S. cerevisiae deletion strains, locus YNL248C, strain rpa49, stronger effect = lower value 1.01 | S. cerevisiae deletion strains, locus YNL250W, strain rad50, stronger effect = lower value 0.966 | S. cerevisiae deletion strains, locus YNL271C, strain bni1, stronger effect = lower value 0.989 | S. cerevisiae deletion strains, locus YNL298W, strain CLA4, stronger effect = lower value 0.962 | S. cerevisiae deletion strains, locus YNL307C, strain MCK1, stronger effect = lower value 0.988 | S. cerevisiae deletion strains, locus YNL322C, strain KRE1 (second series), stronger effect = lower value 0.995 | S. cerevisiae deletion strains, locus YNL322C, strain KRE1, stronger effect = lower value 0.999 | S. cerevisiae deletion strains, locus YNR049C, strain mso1, stronger effect = lower value 1 | S. cerevisiae deletion strains, locus YNR052C, strain pop2, stronger effect = lower value 0.955 | S. cerevisiae deletion strains, locus YOL006C, strain TOP1, stronger effect = lower value 1.09 | S. cerevisiae deletion strains, locus YOL012C, strain htz1 1.13 | S. cerevisiae deletion strains, locus YOL147C, strain pex11, stronger effect = lower value 0.979 | S. cerevisiae deletion strains, locus YOR001W, strain rrp6, stronger effect = lower value 0.991 | S. cerevisiae deletion strains, locus YOR061W, strain CKA2, stronger effect = lower value 1 | S. cerevisiae deletion strains, locus YOR069W, strain VPS5, stronger effect = lower value 0.993 | S. cerevisiae deletion strains, locus YOR070C, strain gyp1, stronger effect = lower value 0.999 | S. cerevisiae deletion strains, locus YOR080W, strain dia2, stronger effect = lower value 0.998 | S. cerevisiae deletion strains, locus YOR083W, strain WHI5 (second series), stronger effect = lower value 1 | S. cerevisiae deletion strains, locus YOR083W, strain WHI5, stronger effect = lower value 0.976 | S. cerevisiae deletion strains, locus YOR106W, strain vam3, stronger effect = lower value 1 | S. cerevisiae deletion strains, locus YOR136W, strain idh2, stronger effect = lower value 0.975 | S. cerevisiae deletion strains, locus YOR144C, strain elg1, stronger effect = lower value 0.989 | S. cerevisiae deletion strains, locus YOR184W, strain ser1, stronger effect = lower value 0.955 | S. cerevisiae deletion strains, locus YOR231W, strain MKK1, stronger effect = lower value 1.01 | S. cerevisiae deletion strains, locus YOR265W, strain rbl2, stronger effect = lower value 0.994 | S. cerevisiae deletion strains, locus YOR270C, strain vph1, stronger effect = lower value 1.04 | S. cerevisiae deletion strains, locus YOR290C, strain snf2, stronger effect = lower value 0.995 | S. cerevisiae deletion strains, locus YOR316C, strain cot1, stronger effect = lower value 0.995 | S. cerevisiae deletion strains, locus YPL051W, strain arl3, stronger effect = lower value 0.996 | S. cerevisiae deletion strains, locus YPL055C, strain LGE1, stronger effect = lower value 1.07 and 1.01 | S. cerevisiae deletion strains, locus YPL078C, strain atp4, stronger effect = lower value 0.992 | S. cerevisiae deletion strains, locus YPL106C, strain sse1, stronger effect = lower value 0.985 | S. cerevisiae deletion strains, locus YPL240C, strain hsp82, stronger effect = lower value 1.01 | S. cerevisiae deletion strains, locus YPL241C, strain CIN2, stronger effect = lower value 0.996 | S. cerevisiae deletion strains, locus YPL256C, strain CLN2, stronger effect = lower value 1.01 | S. cerevisiae deletion strains, locus YPR119W, strain clb2, stronger effect = lower value 0.985 | S. cerevisiae deletion strains, locus YPR141C, strain kar3, stronger effect = lower value 0.972 | S. cerevisiae deletion strains, locus YPR163C, strain tif3, stronger effect = lower value 0.968 | S. cerevisiae deletion strains, locus YPR167C, strain met16, stronger effect = lower value 0.993 | S. cerevisiae deletion strains, strain wtn01, stronger effect = lower value 1.01 | S. cerevisiae strains, strain wild type, stronger effect = lower value 0.998
